Experimental data: the supplement of paper PMC3334620
The full ranking holds about 33,000 sequences; the median of “E-score (-0.5 to 0.5)” is about -0.012, and the highest 2% start at about 0.27. The full list was thinned out, with the highest values kept by preference.

What follows are sequences tested against T1, Vhr1 (UniProt P40522) (assay: PBM E-score (8-mer binding enrichment) (E-score (-0.5 to 0.5)); higher = stronger / more preferred TF binding). Conditions: protein concentration: 200 nM; construct: GST-full length.
T1 sequence: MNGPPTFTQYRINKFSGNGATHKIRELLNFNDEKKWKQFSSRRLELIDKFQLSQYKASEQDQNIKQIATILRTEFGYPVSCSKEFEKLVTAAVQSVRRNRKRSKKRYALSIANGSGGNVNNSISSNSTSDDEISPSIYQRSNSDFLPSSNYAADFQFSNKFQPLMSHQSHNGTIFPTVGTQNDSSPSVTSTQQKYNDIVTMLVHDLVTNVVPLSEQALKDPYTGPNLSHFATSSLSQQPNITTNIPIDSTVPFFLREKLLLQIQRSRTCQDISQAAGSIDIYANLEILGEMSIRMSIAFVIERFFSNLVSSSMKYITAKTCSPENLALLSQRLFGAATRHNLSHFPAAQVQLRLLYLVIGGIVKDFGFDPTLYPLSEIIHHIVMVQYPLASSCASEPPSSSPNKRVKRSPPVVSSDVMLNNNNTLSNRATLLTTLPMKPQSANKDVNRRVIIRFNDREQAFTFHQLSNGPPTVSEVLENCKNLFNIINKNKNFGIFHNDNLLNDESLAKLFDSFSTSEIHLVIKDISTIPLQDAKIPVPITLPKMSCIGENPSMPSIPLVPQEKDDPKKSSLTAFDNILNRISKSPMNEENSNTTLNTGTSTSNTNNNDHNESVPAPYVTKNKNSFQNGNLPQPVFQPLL
Method in brief: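 The E-score, a modified Wilcoxon-Mann-Whitney statistic, was computed by the Universal PBM Analysis Suite for every ungapped eight-base word pooled with its reverse complement. Scans behind it were normalised with masliner after bound GST-tagged yeast transcription factors were detected with fluorescent anti-GST. The proteins, at about 100-200 nM, had been applied to universal all-10-mer Agilent arrays made double-stranded by primer extension.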

| Sequence | PBM E-score |
| --- | --- |
| TCTACTCA | 0.112 |
| AACTCACC | 0.224 |
| ATGACTTG | 0.268 |
| AACTAGTT | -0.125 |
| AAGAGGTA | 0.0122 |
| ATACTCAG | 0.274 |
| AGTCCCCG | 0.0704 |
| AATCACGT | 0.225 |
| GCCCAGAC | -0.15 |
| CCAGCTGC | -0.105 |
| AGTGGTGC | -0.0378 |
| ACGATAAT | 0.0207 |
| CTTTATCA | -0.157 |
| CAGTCAAC | 0.216 |
| CAATCAGG | 0.0706 |
| GCTGTCCC | -0.206 |
| GTCATGAA | 0.257 |
| GTGGGTGA | 0.331 |
| CCTGACAC | 0.188 |
| ATCAAAGG | -0.0468 |
| CACACATA | 0.204 |
| CTCTGGAC | 0.0126 |
| AATCCACC | 0.154 |
| ATGTCTCG | 0.135 |

| Sequence | PBM E-score |
| --- | --- |
| ACTCCCTG | 0.276 |
| AGGACTTA | -0.0181 |
| ACCATGTC | 0.144 |
| GACTACCC | 0.254 |
| AAGCTTTA | -0.237 |
| CTCAATAC | 0.226 |
| CCTGATTC | 0.367 |
| AATCATTC | 0.251 |
| CAGATTCG | 0.069 |
| ACCAGTCT | 0.0104 |
| AGTTAGGC | -0.144 |
| CCGTGTTA | 0.152 |
| ATAGGCCG | -0.229 |
| TATAGGAA | 0.0238 |
| ATGATTGA | 0.344 |
| TCACCCCA | 0.305 |
| CCCGCCCC | 0.329 |
| CAATCATA | 0.317 |
| AAGCAAGT | -0.0526 |
| CGTGACAA | -0.0207 |
| AGGGAGTA | 0.113 |
| ATGCATCC | -0.152 |
| GGAATCCC | 0.034 |
| AGACCTCT | -0.143 |

| Sequence | PBM E-score |
| --- | --- |
| AACTGCTG | -0.0272 |
| ACGTTGCA | -0.0853 |
| AGTTTTTC | -0.152 |
| GCTCATAC | -0.135 |
| CTAGAAAC | -0.252 |
| CAACCGCA | 0.0762 |
| ATAGATGC | -0.0668 |
| GAGTGCCC | -0.0963 |
| CTAAGGAC | -0.0588 |
| ACGACTCT | 0.261 |
| ACTATGAT | 0.351 |
| TCTGCCCA | -0.179 |
| AAATAGTG | -0.149 |
| CTCCCCGC | 0.325 |
| AGTGACTG | 0.288 |
| CGTACTAA | 0.153 |
| CACAGACG | 0.104 |
| ACCGCGGT | 0.0486 |
| CATGGCTC | 0.28 |
| ACTGGGTA | -0.00457 |
| ATATAGAA | 0.11 |
| GCGCCCCA | -0.131 |
| AGTCGGTG | 0.246 |
| TGAATCCA | 0.185 |

| Sequence | PBM E-score |
| --- | --- |
| CCAACAGA | -0.0653 |
| CGAGTCAA | 0.278 |
| GGGCCAAC | -0.157 |
| CGCGCGCG | 0.286 |
| CTTGCGGC | -0.0654 |
| CTTGACTC | 0.262 |
| GGTAGTCA | 0.427 |
| ATTCTATC | -0.154 |
| CGCGTACG | 0.0931 |
| AGAATCCT | -0.231 |
| CTCAGACC | -0.00267 |
| GAATTTCC | -0.0327 |
| CATGGCTA | 0.224 |
| AGTCGCGA | 0.305 |
| CAACCTTC | -0.171 |
| CCCAATCG | -0.00353 |
| ATAGGCAA | -0.246 |
| GGAGAAAA | -0.292 |
| CTATATAC | 0.241 |
| AAATCAGA | 0.0175 |
| ATCAATGC | 0.0623 |
| CCTCGGCG | 0.283 |
